In paper PMC7862700, “An all-to-all approach to the identification of sequence-specific readers for epigenetic DNA modifications on cytosine”:

What was measured:
Experiment in all cases: DAPPL (digital affinity profiling via proximity ligation, sequencing); 10 mM Tris-HCl pH 7.5, 50 mM NaCl, 1 mM DTT, 4% glycerol, room temperature, 30 min; GST-TFs on glutathione beads, 16-mer random dsDNA library, 0.1% formaldehyde crosslink after washing; high values mean tight binding
Conditions in all cases: protein: recombinant; tags: N-terminal GST; dsDNA, one strand shown
[1] = target: T1, ERF (Homo sapiens, UniProt P50548 1-548)
T1 sequence: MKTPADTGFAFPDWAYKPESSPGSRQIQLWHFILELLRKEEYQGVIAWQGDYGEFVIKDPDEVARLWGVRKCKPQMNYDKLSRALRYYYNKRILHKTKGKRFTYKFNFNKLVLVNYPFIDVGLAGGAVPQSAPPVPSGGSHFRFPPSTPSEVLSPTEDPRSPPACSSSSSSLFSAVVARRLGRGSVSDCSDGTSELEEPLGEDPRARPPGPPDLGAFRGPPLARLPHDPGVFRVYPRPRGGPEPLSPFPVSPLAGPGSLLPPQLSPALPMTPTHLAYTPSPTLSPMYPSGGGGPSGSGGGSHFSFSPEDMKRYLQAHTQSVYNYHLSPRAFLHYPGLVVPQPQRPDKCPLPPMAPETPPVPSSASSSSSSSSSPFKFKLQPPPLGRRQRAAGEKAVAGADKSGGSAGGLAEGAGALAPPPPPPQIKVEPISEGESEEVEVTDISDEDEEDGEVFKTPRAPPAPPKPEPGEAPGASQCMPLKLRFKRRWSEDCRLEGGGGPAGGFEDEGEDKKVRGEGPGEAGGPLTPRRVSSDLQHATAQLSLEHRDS
Outline: (§1)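 After expression in yeast as GST fusions, human transcription factors were bound to glutathione beads, DNA-barcoded and mixed with a tag-only sample. The pools were incubated with 200 nmole of a 16-mer random double-stranded DNA library in Tris/NaCl/DTT/glycerol buffer (30 min, room temperature), washed and crosslinked with 0.1% formaldehyde. Proximity ligation with BsaI/T4 ligase ran for 1 h at 37 °C, before PCR amplification and sequencing on an Illumina NextSeq500. Binding signal is a hexamer's read frequency for a factor divided by its frequency for the tag-only sample.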

[2] = target: T2, ETV3L (Homo sapiens, UniProt Q6ZN32 1-361)
T2 sequence: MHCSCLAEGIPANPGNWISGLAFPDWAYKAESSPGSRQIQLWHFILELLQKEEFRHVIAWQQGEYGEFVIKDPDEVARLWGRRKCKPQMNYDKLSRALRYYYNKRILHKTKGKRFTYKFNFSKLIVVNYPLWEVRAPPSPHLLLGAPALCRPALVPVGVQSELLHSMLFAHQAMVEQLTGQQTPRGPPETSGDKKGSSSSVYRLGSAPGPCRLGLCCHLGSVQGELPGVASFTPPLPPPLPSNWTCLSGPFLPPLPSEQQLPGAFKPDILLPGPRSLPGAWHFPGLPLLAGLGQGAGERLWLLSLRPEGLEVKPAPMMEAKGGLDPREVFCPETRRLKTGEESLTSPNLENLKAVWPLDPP
Outline: as §1

[3] = target: T3, ETS2 (Homo sapiens, UniProt P15036 1-469)
T3 sequence: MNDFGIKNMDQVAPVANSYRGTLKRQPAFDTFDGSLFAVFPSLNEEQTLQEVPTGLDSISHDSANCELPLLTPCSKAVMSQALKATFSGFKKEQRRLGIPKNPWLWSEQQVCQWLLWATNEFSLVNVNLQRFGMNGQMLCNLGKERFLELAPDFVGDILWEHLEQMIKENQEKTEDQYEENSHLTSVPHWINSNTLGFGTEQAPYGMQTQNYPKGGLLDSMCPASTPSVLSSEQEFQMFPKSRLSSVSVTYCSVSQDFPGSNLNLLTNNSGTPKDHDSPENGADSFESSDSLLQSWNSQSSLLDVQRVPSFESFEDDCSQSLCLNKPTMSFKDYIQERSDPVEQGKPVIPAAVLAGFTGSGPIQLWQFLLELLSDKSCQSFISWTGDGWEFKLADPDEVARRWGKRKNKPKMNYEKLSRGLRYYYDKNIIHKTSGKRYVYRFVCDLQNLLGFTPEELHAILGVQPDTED
Outline: as §1

[4] = target: T4, SPDEF (Homo sapiens, UniProt O95238 1-335)
T4 sequence: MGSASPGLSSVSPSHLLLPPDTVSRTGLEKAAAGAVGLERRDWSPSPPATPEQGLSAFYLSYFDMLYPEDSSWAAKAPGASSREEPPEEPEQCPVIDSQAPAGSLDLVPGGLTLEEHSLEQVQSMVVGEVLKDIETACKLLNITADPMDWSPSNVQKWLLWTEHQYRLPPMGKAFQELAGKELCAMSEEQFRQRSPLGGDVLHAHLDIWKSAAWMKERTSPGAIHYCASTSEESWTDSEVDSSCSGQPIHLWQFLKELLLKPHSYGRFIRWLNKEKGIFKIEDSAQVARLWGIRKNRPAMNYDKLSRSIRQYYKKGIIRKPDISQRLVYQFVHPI
Outline: as §1

[5] = target: T5, ETV7 (Homo sapiens, UniProt Q9Y603 1-341)
T5 sequence: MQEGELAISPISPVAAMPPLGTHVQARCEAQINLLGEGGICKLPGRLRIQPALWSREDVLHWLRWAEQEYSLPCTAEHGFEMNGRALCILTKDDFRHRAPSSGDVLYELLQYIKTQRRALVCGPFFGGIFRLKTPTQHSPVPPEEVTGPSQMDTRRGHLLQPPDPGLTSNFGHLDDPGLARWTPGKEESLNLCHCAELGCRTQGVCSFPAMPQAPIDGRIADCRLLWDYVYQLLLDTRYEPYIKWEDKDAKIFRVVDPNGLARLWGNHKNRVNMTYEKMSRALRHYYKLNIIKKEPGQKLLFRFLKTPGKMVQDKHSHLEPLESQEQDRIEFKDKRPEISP
Outline: as §1

[6] = target: T6, ELF5 (Homo sapiens, UniProt Q9UKW6-2 1-255)
T6 sequence: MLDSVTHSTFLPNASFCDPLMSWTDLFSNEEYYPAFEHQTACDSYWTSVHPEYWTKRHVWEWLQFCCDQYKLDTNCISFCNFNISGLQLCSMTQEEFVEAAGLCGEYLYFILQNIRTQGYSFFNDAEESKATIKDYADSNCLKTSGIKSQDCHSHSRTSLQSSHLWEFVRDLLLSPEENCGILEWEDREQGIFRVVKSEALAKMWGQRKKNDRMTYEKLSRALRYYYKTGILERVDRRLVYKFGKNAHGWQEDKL
Outline: as §1

[7] = target: T7, ETV3 (Homo sapiens, UniProt P41162-2 1-143)
T7 sequence: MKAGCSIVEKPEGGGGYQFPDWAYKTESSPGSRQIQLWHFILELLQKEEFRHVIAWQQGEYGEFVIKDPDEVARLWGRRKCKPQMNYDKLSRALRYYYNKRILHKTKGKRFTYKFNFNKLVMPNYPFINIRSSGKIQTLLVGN
Outline: as §1

[8] = target: ETV6 (Homo sapiens, UniProt P41212 1-452)
Outline: as §1

Chain of ETV6 (P41212 whole entry): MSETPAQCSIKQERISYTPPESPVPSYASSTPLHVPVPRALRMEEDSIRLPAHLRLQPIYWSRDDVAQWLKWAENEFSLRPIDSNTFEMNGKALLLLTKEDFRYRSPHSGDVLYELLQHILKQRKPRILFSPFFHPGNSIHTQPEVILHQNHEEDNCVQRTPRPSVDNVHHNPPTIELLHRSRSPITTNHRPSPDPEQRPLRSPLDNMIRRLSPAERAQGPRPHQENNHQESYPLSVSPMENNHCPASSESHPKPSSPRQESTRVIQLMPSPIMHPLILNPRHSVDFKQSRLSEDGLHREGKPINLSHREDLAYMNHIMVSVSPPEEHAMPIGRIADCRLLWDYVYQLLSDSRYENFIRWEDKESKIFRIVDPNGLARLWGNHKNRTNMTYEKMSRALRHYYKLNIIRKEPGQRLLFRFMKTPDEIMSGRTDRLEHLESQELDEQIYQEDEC

Sequence	binding signal [1]	binding signal [2]	binding signal [3]	binding signal [4]	binding signal [5]	binding signal [6]	binding signal [7]	binding signal [8]
ACTATG	1.15 fold enrichment (6-mer frequency, TF over GST control)	1.2 fold enrichment (6-mer frequency, TF over GST control)	1.3 fold enrichment (6-mer frequency, TF over GST control)	1.28 fold enrichment (6-mer frequency, TF over GST control)	1.18 fold enrichment (6-mer frequency, TF over GST control)	1.16 fold enrichment (6-mer frequency, TF over GST control)	1.25 fold enrichment (6-mer frequency, TF over GST control)	1.19 fold enrichment (6-mer frequency, TF over GST control)
AAAATA	1.27 fold enrichment (6-mer frequency, TF over GST control)	1.14 fold enrichment (6-mer frequency, TF over GST control)	1.24 fold enrichment (6-mer frequency, TF over GST control)	1.06 fold enrichment (6-mer frequency, TF over GST control)	1.22 fold enrichment (6-mer frequency, TF over GST control)	1.2 fold enrichment (6-mer frequency, TF over GST control)	1.13 fold enrichment (6-mer frequency, TF over GST control)	1.25 fold enrichment (6-mer frequency, TF over GST control)
TCTTCC	2.26 fold enrichment (6-mer frequency, TF over GST control)	2.66 fold enrichment (6-mer frequency, TF over GST control)	2.8 fold enrichment (6-mer frequency, TF over GST control)	2.45 fold enrichment (6-mer frequency, TF over GST control)	2.35 fold enrichment (6-mer frequency, TF over GST control)	4.14 fold enrichment (6-mer frequency, TF over GST control)	2.74 fold enrichment (6-mer frequency, TF over GST control)	2.8 fold enrichment (6-mer frequency, TF over GST control)
CCCGTA	1.09 fold enrichment (6-mer frequency, TF over GST control)	1.19 fold enrichment (6-mer frequency, TF over GST control)	1.2 fold enrichment (6-mer frequency, TF over GST control)	1.24 fold enrichment (6-mer frequency, TF over GST control)	1.12 fold enrichment (6-mer frequency, TF over GST control)	1.21 fold enrichment (6-mer frequency, TF over GST control)	1.21 fold enrichment (6-mer frequency, TF over GST control)	1.25 fold enrichment (6-mer frequency, TF over GST control)
CCTCGA	1.28 fold enrichment (6-mer frequency, TF over GST control)	1.35 fold enrichment (6-mer frequency, TF over GST control)	1.21 fold enrichment (6-mer frequency, TF over GST control)	1.23 fold enrichment (6-mer frequency, TF over GST control)	1.42 fold enrichment (6-mer frequency, TF over GST control)	1.34 fold enrichment (6-mer frequency, TF over GST control)	1.26 fold enrichment (6-mer frequency, TF over GST control)	1.29 fold enrichment (6-mer frequency, TF over GST control)
GTTCTA	1.27 fold enrichment (6-mer frequency, TF over GST control)	1.2 fold enrichment (6-mer frequency, TF over GST control)	1.25 fold enrichment (6-mer frequency, TF over GST control)	1.19 fold enrichment (6-mer frequency, TF over GST control)	1.2 fold enrichment (6-mer frequency, TF over GST control)	1.23 fold enrichment (6-mer frequency, TF over GST control)	1.19 fold enrichment (6-mer frequency, TF over GST control)	1.24 fold enrichment (6-mer frequency, TF over GST control)
GTATTA	1.24 fold enrichment (6-mer frequency, TF over GST control)	1.04 fold enrichment (6-mer frequency, TF over GST control)	1.07 fold enrichment (6-mer frequency, TF over GST control)	1.17 fold enrichment (6-mer frequency, TF over GST control)	1.05 fold enrichment (6-mer frequency, TF over GST control)	1.02 fold enrichment (6-mer frequency, TF over GST control)	1.14 fold enrichment (6-mer frequency, TF over GST control)	1.16 fold enrichment (6-mer frequency, TF over GST control)
TAATAA	1.28 fold enrichment (6-mer frequency, TF over GST control)	1.24 fold enrichment (6-mer frequency, TF over GST control)	1.21 fold enrichment (6-mer frequency, TF over GST control)	1.19 fold enrichment (6-mer frequency, TF over GST control)	1.14 fold enrichment (6-mer frequency, TF over GST control)	1.15 fold enrichment (6-mer frequency, TF over GST control)	1.11 fold enrichment (6-mer frequency, TF over GST control)	1.17 fold enrichment (6-mer frequency, TF over GST control)
TCTGAT	1.22 fold enrichment (6-mer frequency, TF over GST control)	1.29 fold enrichment (6-mer frequency, TF over GST control)	1.29 fold enrichment (6-mer frequency, TF over GST control)	1.22 fold enrichment (6-mer frequency, TF over GST control)	1.23 fold enrichment (6-mer frequency, TF over GST control)	1.19 fold enrichment (6-mer frequency, TF over GST control)	1.21 fold enrichment (6-mer frequency, TF over GST control)	1.19 fold enrichment (6-mer frequency, TF over GST control)
AGATTC	1.05 fold enrichment (6-mer frequency, TF over GST control)	1.23 fold enrichment (6-mer frequency, TF over GST control)	1.08 fold enrichment (6-mer frequency, TF over GST control)	1.17 fold enrichment (6-mer frequency, TF over GST control)	1.18 fold enrichment (6-mer frequency, TF over GST control)	1.09 fold enrichment (6-mer frequency, TF over GST control)	1.15 fold enrichment (6-mer frequency, TF over GST control)	1.22 fold enrichment (6-mer frequency, TF over GST control)
TGCTAG	1.21 fold enrichment (6-mer frequency, TF over GST control)	1.29 fold enrichment (6-mer frequency, TF over GST control)	1.04 fold enrichment (6-mer frequency, TF over GST control)	1.09 fold enrichment (6-mer frequency, TF over GST control)	1.16 fold enrichment (6-mer frequency, TF over GST control)	1.09 fold enrichment (6-mer frequency, TF over GST control)	1.13 fold enrichment (6-mer frequency, TF over GST control)	1.05 fold enrichment (6-mer frequency, TF over GST control)
TGGCTA	1.33 fold enrichment (6-mer frequency, TF over GST control)	1.21 fold enrichment (6-mer frequency, TF over GST control)	1.16 fold enrichment (6-mer frequency, TF over GST control)	1.28 fold enrichment (6-mer frequency, TF over GST control)	1.29 fold enrichment (6-mer frequency, TF over GST control)	1.14 fold enrichment (6-mer frequency, TF over GST control)	1.18 fold enrichment (6-mer frequency, TF over GST control)	1.28 fold enrichment (6-mer frequency, TF over GST control)
AATACA	1.43 fold enrichment (6-mer frequency, TF over GST control)	1.27 fold enrichment (6-mer frequency, TF over GST control)	1.25 fold enrichment (6-mer frequency, TF over GST control)	1.37 fold enrichment (6-mer frequency, TF over GST control)	1.41 fold enrichment (6-mer frequency, TF over GST control)	1.4 fold enrichment (6-mer frequency, TF over GST control)	1.28 fold enrichment (6-mer frequency, TF over GST control)	1.34 fold enrichment (6-mer frequency, TF over GST control)
TCCTAC	1.5 fold enrichment (6-mer frequency, TF over GST control)	1.52 fold enrichment (6-mer frequency, TF over GST control)	1.48 fold enrichment (6-mer frequency, TF over GST control)	1.43 fold enrichment (6-mer frequency, TF over GST control)	1.39 fold enrichment (6-mer frequency, TF over GST control)	1.79 fold enrichment (6-mer frequency, TF over GST control)	1.48 fold enrichment (6-mer frequency, TF over GST control)	1.47 fold enrichment (6-mer frequency, TF over GST control)
TCCTGT	1.6 fold enrichment (6-mer frequency, TF over GST control)	1.88 fold enrichment (6-mer frequency, TF over GST control)	1.84 fold enrichment (6-mer frequency, TF over GST control)	2.32 fold enrichment (6-mer frequency, TF over GST control)	1.89 fold enrichment (6-mer frequency, TF over GST control)	2.35 fold enrichment (6-mer frequency, TF over GST control)	1.89 fold enrichment (6-mer frequency, TF over GST control)	1.84 fold enrichment (6-mer frequency, TF over GST control)
